Records with an inconclusive call do not appear. Activity calls are given as the source filed them. Calls follow the shape of the dose curve; as a rule, active = well fitted cell-killing curve with a large enough effect; inconclusive = small, poorly fitted or top-dose-only effect, or effect the other way; inactive = flat fitted curve, though single readings scatter.
Columns and labels:
Test in all cases: Primary qHTS to identify gynecologic anti-cancer compounds using libraries of approved drugs and bioactive compounds (AID 1345084); also: nearly all actives have a fitted effect of over 55% in size
C33A = conditions: Gynecologic cancer cell panel viability, ATPlite luminescence, 48 h; series mostly up to 57.5 µM
Outline: (§1)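 ATP-based viability (ATPlite), 1,000 cells/well, 16 h pre-incubation, 48 h compound at 37 C, 5% CO2, 15 min RT before read.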

CAOV3 = conditions: Gynecologic cancer cell panel viability, ATPlite luminescence, 48 h; series mostly up to 57.5 µM
Outline: as §1

CASKI = conditions: Gynecologic cancer cell panel viability, ATPlite luminescence, 48 h; series mostly up to 57.5 µM
Outline: as §1

Es-2 = conditions: Gynecologic cancer cell panel viability, ATPlite luminescence, 48 h; series mostly up to 57.5 µM
Outline: as §1

HeLa = conditions: Gynecologic cancer cell panel viability, ATPlite luminescence, 48 h; series mostly up to 57.5 µM
Outline: as §1

Hek293T = conditions: Gynecologic cancer cell panel viability, ATPlite luminescence, 48 h, control line for the selectivity index; series mostly up to 57.5 µM
Outline: as §1

JEG-3 = conditions: Gynecologic cancer cell panel viability, ATPlite luminescence, 48 h; series mostly up to 57.5 µM
Outline: as §1

OV90 = conditions: Gynecologic cancer cell panel viability, ATPlite luminescence, 48 h; series mostly up to 57.5 µM
Outline: as §1

PA-1 = conditions: Gynecologic cancer cell panel viability, ATPlite luminescence, 48 h; series mostly up to 57.5 µM
Outline: as §1

SKOV3 = conditions: Gynecologic cancer cell panel viability, ATPlite luminescence, 48 h; series mostly up to 57.5 µM
Outline: as §1

Tov-21-G = conditions: Gynecologic cancer cell panel viability, ATPlite luminescence, 48 h; series mostly up to 57.5 µM
Outline: as §1

Tov112D = conditions: Gynecologic cancer cell panel viability, ATPlite luminescence, 48 h; series mostly up to 57.5 µM
Outline: as §1
% is scaled to controls: 0 for no effect and ±100 for the full control effect.

C[C@@H]1O[C@@H](O[C@H]2[C@H](O[C@H]3[C@H](O[C@H]4CC[C@@]5(CO)C(CC[C@]6(C)C5CC=C5C7CC(C)(C)C[C@@H](O)[C@]7(C)CC[C@]56C)C4(C)C)O[C@H](C(=O)O)[C@@H](O)[C@@H]3O)OC[C@@H](O)[C@@H]2O)[C@H](O)[C@H](O)[C@H]1O (stereo partly specified)
inactive: activity change, negative = cytotoxicity (C33A) -1.54% [at 11.6 µM] | activity change, negative = cytotoxicity (CAOV3) 7.01% [at 11.6 µM] | activity change, negative = cytotoxicity (CASKI) 6.9% [at 11.6 µM] | activity change, negative = cytotoxicity (Es-2) -4.17% [at 11.6 µM] | activity change, negative = cytotoxicity (HeLa) -12.2% [at 11.6 µM] | activity change, negative = cytotoxicity (Hek293T) -3.07% [at 11.6 µM] | activity change, negative = cytotoxicity (JEG-3) -1.11% [at 11.6 µM] | activity change, negative = cytotoxicity (OV90) -1.83% [at 11.6 µM] | activity change, negative = cytotoxicity (PA-1) 6.18% [at 11.6 µM] | activity change, negative = cytotoxicity (SKOV3) 0.621% [at 11.6 µM] | activity change, negative = cytotoxicity (Tov-21-G) 0.307% [at 11.6 µM] | activity change, negative = cytotoxicity (Tov112D) -0.127% [at 11.6 µM]

CCC(C)/C=C(C)/C=C/C1=CC2=C(Cl)C(=O)C(C)(OC(C)=O)C(=O)C2=CN1CCCC(=O)O (stereo unspecified)
inactive: Potency (C33A) | Potency (CAOV3) | Potency (CASKI) | Potency (Es-2) | Potency (HeLa) | Potency (Hek293T) | Potency (JEG-3) | Potency (OV90) | Potency (PA-1) | Potency (SKOV3) | Potency (Tov-21-G) | Potency (Tov112D)

CCOc1ccc(C(Nc2ccccn2)c2ccc3ccc(C)nc3c2O)cc1C (stereo unspecified)
inactive: Potency (C33A) | Potency (CAOV3) | Potency (CASKI) | Potency (Es-2) | Potency (HeLa) | Potency (Hek293T) | Potency (JEG-3) | Potency (OV90) | Potency (PA-1) | Potency (SKOV3) | Potency (Tov-21-G) | Potency (Tov112D)

C=C1CC2[C@]3(C)C(=C(O)C(=O)[C@@]2(C)[C@]2(C(=O)OC)C(=O)C(C)OC(=O)[C@@]12C)C(C)(C)C(=O)CC3O (stereo partly specified)
inactive: Potency (C33A) | Potency (CAOV3) | Potency (CASKI) | Potency (Es-2) | Potency (HeLa) | Potency (Hek293T) | Potency (JEG-3) | Potency (OV90) | Potency (PA-1) | Potency (SKOV3) | Potency (Tov-21-G) | Potency (Tov112D)

C[C@@H]1C(=O)O[C@H]2CC34[C@H]5C[C@@H](C(C)(C)C)C36[C@@H](OC(=O)[C@@H]6O)O[C@@]4(C(=O)O5)[C@]21O (stereo partly specified)
inactive: Potency (C33A) | Potency (CAOV3) | Potency (CASKI) | Potency (Es-2) | Potency (HeLa) | Potency (Hek293T) | Potency (JEG-3) | Potency (OV90) | Potency (PA-1) | Potency (SKOV3) | Potency (Tov-21-G) | Potency (Tov112D)

CC1(C)CC2C3=CCC4C5(C)CCC(OC6OC(C(=O)O)C(O)C(O)C6OC6OC(CO)C(O)C(O)C6OC6OC(CO)C(O)C(O)C6O)C(C)(CO)C5CCC4(C)C3(C)CCC2(C)C(OC2OCC(O)C(OC3OC(CO)C(O)C(O)C3O)C2O)C1O (stereo unspecified)
inactive: activity change, negative = cytotoxicity (C33A) 8.44% [at 6.55 µM] | activity change, negative = cytotoxicity (CAOV3) 13.1% [at 6.55 µM] | activity change, negative = cytotoxicity (CASKI) 6.12% [at 6.55 µM] | activity change, negative = cytotoxicity (Es-2) 1.46% [at 6.55 µM] | activity change, negative = cytotoxicity (HeLa) -0.393% [at 6.55 µM] | activity change, negative = cytotoxicity (Hek293T) 8.01% [at 6.55 µM] | activity change, negative = cytotoxicity (JEG-3) 6.32% [at 6.55 µM] | activity change, negative = cytotoxicity (OV90) -9.75% [at 6.55 µM] | activity change, negative = cytotoxicity (PA-1) 5.88% [at 6.55 µM] | activity change, negative = cytotoxicity (SKOV3) 16.1% [at 6.55 µM] | activity change, negative = cytotoxicity (Tov-21-G) -0.438% [at 6.55 µM] | activity change, negative = cytotoxicity (Tov112D) 1.06% [at 6.55 µM]

CC(C)N(C[C@H]1O[C@@H](n2cnc3c(N)ncnc32)[C@H](O)[C@@H]1O)C1CC(CCc2nc3ccc(C(C)(C)C)cc3[nH]2)C1 (stereo partly specified)
inactive: Potency (C33A) | Potency (CAOV3) | Potency (CASKI) | Potency (Es-2) | Potency (HeLa) | Potency (Hek293T) | Potency (JEG-3) | Potency (OV90) | Potency (PA-1) | Potency (SKOV3) | Potency (Tov-21-G) | Potency (Tov112D)

CCOC(=O)Nc1nc2ccccc2[nH]1
inactive: Potency (C33A) | Potency (CAOV3) | Potency (CASKI) | Potency (Es-2) | Potency (HeLa) | Potency (Hek293T) | Potency (JEG-3) | Potency (OV90) | Potency (PA-1) | Potency (SKOV3) | Potency (Tov-21-G) | Potency (Tov112D)

CC(=O)O[C@@H]1C[C@@]23C[C@@]24CC[C@H](OC2OC[C@@H](O)[C@H](O)[C@H]2O)C(C)(C)[C@@H]4CC[C@H]3[C@]2(C)CC3OC4(C[C@@H](C)C3[C@@]12C)OCC1(C)OC14 (stereo partly specified)
inactive: Potency (C33A) | Potency (CAOV3) | Potency (CASKI) | Potency (Es-2) | Potency (HeLa) | Potency (Hek293T) | Potency (JEG-3) | Potency (OV90) | Potency (PA-1) | Potency (SKOV3) | Potency (Tov-21-G) | Potency (Tov112D)

COc1c2c(c(C)c3c1C(=O)OC3)O[C@@]1(C)C[C@@H](O)[C@]34O[C@](OC)(CC[C@]3(C)[C@H]1C2)OC4(C)C
inactive: Potency (C33A) | Potency (CAOV3) | Potency (CASKI) | Potency (Es-2) | Potency (HeLa) | Potency (Hek293T) | Potency (JEG-3) | Potency (OV90) | Potency (PA-1) | Potency (SKOV3) | Potency (Tov-21-G) | Potency (Tov112D)

OCC1=CC[C@@H]2C=CO[C@@H](O[C@@H]3O[C@H](CO)[C@@H](O)[C@H](O)[C@H]3O)[C@H]12
inactive: Potency (C33A) | Potency (CAOV3) | Potency (CASKI) | Potency (Es-2) | Potency (HeLa) | Potency (Hek293T) | Potency (JEG-3) | Potency (OV90) | Potency (PA-1) | Potency (SKOV3) | Potency (Tov-21-G) | Potency (Tov112D)

CC(C)(C)NCc1cc(Nc2ccnc3cc(Cl)ccc23)c2c(c1O)CCCC2
inactive: activity change, negative = cytotoxicity (C33A) 15.8% [at 0.462 µM] | activity change, negative = cytotoxicity (CAOV3) -2.51% [at 0.462 µM] | activity change, negative = cytotoxicity (CASKI) 10.8% [at 0.462 µM] | activity change, negative = cytotoxicity (Es-2) 6.55% [at 0.462 µM] | activity change, negative = cytotoxicity (HeLa) 9.09% [at 0.462 µM] | activity change, negative = cytotoxicity (Hek293T) -0.834% [at 0.462 µM] | activity change, negative = cytotoxicity (JEG-3) 2.67% [at 0.462 µM] | activity change, negative = cytotoxicity (OV90) 12.6% [at 0.462 µM] | activity change, negative = cytotoxicity (PA-1) 0.938% [at 0.462 µM] | activity change, negative = cytotoxicity (SKOV3) 4.41% [at 0.462 µM] | activity change, negative = cytotoxicity (Tov-21-G) 8.34% [at 0.462 µM] | activity change, negative = cytotoxicity (Tov112D) 20.2% [at 0.462 µM]

CC(C)(O)C1CCC2(C)C3C(O)C4C(C13)C42CO (stereo unspecified)
inactive: Potency (C33A) | Potency (CAOV3) | Potency (CASKI) | Potency (Es-2) | Potency (HeLa) | Potency (Hek293T) | Potency (JEG-3) | Potency (OV90) | Potency (PA-1) | Potency (SKOV3) | Potency (Tov-21-G) | Potency (Tov112D)
